A number with no mark means an inactive call. Records with an inconclusive call do not appear. Calls of active or inactive are those of the source. Unless noted, the call rests on the fitted dose curve; in most records, active means well fitted curve in the direction sought with a large enough effect in the repeat runs; inconclusive means weak or mixed curves; inactive means no such curve, though single readings can be large; an effect the other way counts as inactive or inconclusive.

The nature of assay [1]: qHTS assay for small molecule agonists of the p53 signaling pathway (AID 651631; calls by dose curve; further: nearly all actives have a fitted effect of over 15% in size). The method, boiled down:
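We treat p53RE-bla HCT-116 cells with compounds for 16 h at 37 °C, add LiveBLAzer B/G FRET substrate for 2 h at room temperature, and measure fluorescence intensity.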

The nature of assay [2]: qHTS assay for small molecules that induce genotoxicity in human embryonic kidney cells expressing luciferase-tagged ATAD5 (AID 651632). Further: nearly all actives have a fitted effect of over 15% in size. In a few lines:
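HEK293T cells carrying luciferase-tagged ATAD5 were given compound or DMSO vehicle and incubated 16 hr at 37C, 5% CO2. Luciferase activity was read after 30 min at room temperature with Amplite; a rise signals genotoxic stress.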

The nature of assay [3]: qHTS assay for small molecule agonists of the p53 signaling pathway - cell viability (AID 651633; calls by dose curve;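 further: p53RE-bla HCT reporter cells with a stable beta-lactamase p53 reporter; series mostly up to about 83 µM; nearly all actives have a fitted effect of over 30% in size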). In a few lines: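 Viability counter-read: CellTiter-Glo luminescence (30 min, room temperature) in the same p53RE-bla plates. These plates had been exposed to compounds for 16 h at 37 C.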
Assay [4] is described as follows: qHTS assay for small molecules that induce genotoxicity in human embryonic kidney cells expressing luciferase-tagged ATAD5 - cell viability (AID 651634; calls by dose curve; further: nearly all actives have a fitted effect of over 25% in size). In a few lines:
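HEK293T cells carrying luciferase-tagged ATAD5, 2,000 cells/well, exposed to compound for 15.5 hr at 37C. Viability read as live-cell protease activity by CellTiter-Fluor fluorescence after 30 min at 37C.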
A general note: Quantitative high-throughput screening tests each substance at several concentrations.

Assay [5] is described as follows: qHTS assay for small molecule disruptors of the mitochondrial membrane potential - cell viability (AID 720634; calls by dose curve;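 further: human HepG2 liver cancer cells; series mostly up to about 83 µM; nearly all actives have a fitted effect of over 20% in size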). The method, boiled down: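 HepG2 cells, 2,000 per well, attached overnight, then treated 1 hr at 37 C, 5% CO2. Viability read as ATP by CellTiter-Glo luminescence after 30 min at room temperature. Read in the same wells as the m-MPI membrane-potential dye assay.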

Assay [6] is described as follows: qHTS assay to test for compound auto fluorescence at 590 nm (red) in HepG2 cells (AID 720674). The method, boiled down:
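1 hr compound incubation on HepG2 cells, 37 C, 5% CO2; plate read ex 540 nm / em 590 nm; intensities reported as Rose Bengal sodium equivalents.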

Assay [7] is described as follows: qHTS assay to test for compound auto fluorescence at 535 nm (green) in HepG2 cells (AID 720675).
Assay [8] can be described thus: qHTS assay to test for compound auto fluorescence at 460 nm (blue) in HEK293 cells (AID 720678). The method, boiled down: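 Blue-channel (Ex/Em 405/460 nm) intensity measured in HEK293 cultures after overnight compound exposure at 37C; signal expressed relative to triamterene. Cells plated 2,000 per well in 10% dialyzed FBS medium and allowed 4-5 hr to attach.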
Assay [9] can be described thus: qHTS assay to test for compound auto fluorescence at 590 nm (red) in HEK293 cells (AID 720679). In a few lines: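 Red-channel autofluorescence (Ex/Em 540/590 nm; Rose Bengal sodium reference) was measured after overnight 37C, 5% CO2 exposure of attached HEK293 cells, 2,000 per well in medium with 10% dialyzed FBS.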
The nature of assay [10]: qHTS assay to test for compound auto fluorescence at 460 nm (blue) in HEK293 cell free culture (AID 720681). In a few lines:
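Blue fluorescence (Ex 405/Em 460 nm, triamterene-equivalent) was read immediately after pin transfer of compound or DMSO into medium (DMEM, 10% FBS) without cells.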

The nature of assay [11]: qHTS assay to test for compound auto fluorescence at 535 nm (green) in HEK293 cell free culture (AID 720682). In a few lines: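 Green-channel intensity (Ex/Em 485/535 nm) was recorded from compound-treated wells containing only DMEM with 10% FBS. Fluorescein provided the equivalency standard.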
A short description of assay [12]: qHTS assay to test for compound auto fluorescence at 590 nm (red) in HEK293 cell free culture (AID 720683). In a few lines: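 Red-channel autofluorescence of compounds in culture medium (DMEM, 10% FBS), no cells, measured at 540/590 nm. Rose Bengal sodium is the reference fluorophore for equivalence.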
A short description of assay [13]: qHTS assay to test for compound auto fluorescence at 590 nm (red) in HepG2 cell free culture (AID 720684). The method, boiled down: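 Steps: dispense MEM/10% FBS medium, no cells; pin compound or DMSO vehicle; read red channel, Ex/Em 540/590 nm. Output given as Rose Bengal sodium equivalents.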
A short description of assay [14]: qHTS assay to test for compound auto fluorescence at 460 nm (blue) in HepG2 cell free culture (AID 720685). In a few lines:
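Compound (23 nL) or DMSO pinned into cell-free MEM with 10% FBS; blue fluorescence read at 405/460 nm excitation/emission, expressed as auto-fluorescence equivalency to triamterene.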

A short description of assay [15]: qHTS assay to test for compound auto fluorescence at 535 nm (green) in HepG2 cell free culture (AID 720686).
Assay [16] can be described thus: qHTS assay to test for compound auto fluorescence at 460 nm (blue) in HepG2 cells (AID 720687). The method, boiled down: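 Blue-channel autofluorescence (Ex/Em 405/460 nm, triamterene-equivalent) was measured after 1 hr compound exposure at 37 C, 5% CO2. Cells were HepG2, plated overnight at 37 C in MEM plus 10% FBS.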
Assay [17] deals with Glucocorticoid receptor (Homo sapiens) (UniProt P04150). The assay is described as follows: qHTS assay to identify small molecule agonists of the glucocorticoid receptor (GR) signaling pathway (AID 720691; active means well fitted activation curve with a large enough effect in the signal ratio in the repeat runs, not every such curve was filed as active; the % refers to the signal ratio). The method, boiled down: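 GR-bla HeLa cells carrying a GRE-driven beta-lactamase reporter, exposed to compounds for 18 h at 37 C. Reporter activation read as fluorescence after 2 h with LiveBLAzer B/G FRET substrate at room temperature.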

Assay [18] can be described thus: qHTS assay for small molecule disruptors of the mitochondrial membrane potential (AID 720635). Further: potency means the concentration at half of the fitted maximal effect. The method, boiled down:
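Mitochondrial membrane potential tracked with Mito-MPS dye, red aggregates (ex 540/em 590 nm) against green monomers (ex 490/em 535 nm). Compound treatment 1 hr at 37C, dye 30 min in HepG2.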

Assay [19] in a line: qHTS assay to test for compound auto fluorescence at 535 nm (green) in HEK293 cells (AID 720680).
For assay [20], the target named is Glucocorticoid receptor (Homo sapiens) (UniProt P04150). Nature of the assay: qHTS assay to identify small molecule antagonists of the glucocorticoid receptor (GR) signaling pathway (AID 720692; active means well fitted inhibition curve with a large enough effect in the signal ratio in the repeat runs, not every such curve was filed as active; the % refers to the signal ratio). In a few lines: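 GR-bla HeLa cells carrying a GRE-driven beta-lactamase reporter received compound after 4 h plating, then dexamethasone (5 nM final). After 18 h at 37C, the FRET substrate was loaded for 2 h at room temperature and fluorescence read.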
On the % scale 0 is the no-effect control and ±100 the full control effect.

Chain of Glucocorticoid receptor (Homo sapiens) (P04150 whole entry, looked up): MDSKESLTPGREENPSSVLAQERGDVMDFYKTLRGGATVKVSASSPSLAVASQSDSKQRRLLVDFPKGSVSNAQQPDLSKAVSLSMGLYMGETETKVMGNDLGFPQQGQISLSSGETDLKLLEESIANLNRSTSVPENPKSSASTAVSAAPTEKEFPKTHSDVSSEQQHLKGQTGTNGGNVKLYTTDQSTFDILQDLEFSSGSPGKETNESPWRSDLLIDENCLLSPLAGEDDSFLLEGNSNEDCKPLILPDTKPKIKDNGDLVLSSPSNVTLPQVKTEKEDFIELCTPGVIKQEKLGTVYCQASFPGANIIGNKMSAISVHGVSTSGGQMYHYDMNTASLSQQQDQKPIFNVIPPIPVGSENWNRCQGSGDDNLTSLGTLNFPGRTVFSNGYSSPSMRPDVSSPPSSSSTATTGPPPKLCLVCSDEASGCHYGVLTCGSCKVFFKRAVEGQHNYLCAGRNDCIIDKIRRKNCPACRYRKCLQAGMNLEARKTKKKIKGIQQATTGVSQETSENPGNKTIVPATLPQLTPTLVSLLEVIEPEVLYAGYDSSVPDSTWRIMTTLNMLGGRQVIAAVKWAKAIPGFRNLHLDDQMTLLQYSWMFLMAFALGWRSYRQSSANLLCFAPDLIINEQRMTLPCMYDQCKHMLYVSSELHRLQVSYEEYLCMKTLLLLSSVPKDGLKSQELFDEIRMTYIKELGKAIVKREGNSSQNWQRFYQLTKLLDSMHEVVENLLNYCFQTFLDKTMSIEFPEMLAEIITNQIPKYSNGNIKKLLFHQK

Take `CCCCCCCCCC=O`: the Potency result in assay [1], in [2], in assay [3], in assay [4], in assay [5] and in assay [8] was “inactive” each time. The Potency result in [10], in assay [14], in assay [16] and in assay [17] was “inactive” in each case. For the same compound, the call in assay [6], in assay [7], in [9], in assay [11], in assay [12] and in assay [13] was inactive. In [15], the result was inactive.

Take `Cc1ccc(C(=O)C(C)CN2CCCCC2)cc1` (configuration not stated): the Potency entry in assay [1], in [2], in assay [3], in assay [4], in [18] and in assay [8] was “inactive” throughout. Moreover, the Potency entry in assay [10] and in [14] was “inactive” each time. The result in [6], in assay [7], in assay [9], in [19], in assay [11] and in assay [13] was inactive. The compound was classed as inactive in assay [15].

As to `C1=Cc2ccccc2C1`, the Potency result in [1], in assay [2], in assay [3], in assay [4], in assay [5] and in assay [8] was “inactive” in each case. For the same compound, the Potency entry in assay [10] is “inactive”. The compound was called inactive in assay [6], in assay [7], in [9], in assay [11], in [13] and in assay [15].

For the compound `CCCC(=O)OCC`, the Potency result in assay [1], in assay [2], in assay [3], in assay [4], in assay [5] and in assay [14] was “inactive” throughout. For the same compound, the Potency result in [20] is “inactive”. Besides, the call in [6], in assay [9], in assay [19], in assay [11], in [12] and in [13] was inactive. Further, the result in assay [15] was inactive.

With `FC(F)(F)C(F)(F)C(F)(F)C(F)(F)C(F)(F)C(F)(F)CCI`, the Potency entry in assay [1], in [2], in [3], in [4], in assay [18] and in [8] was “inactive” in each case. Further, the Potency entry in assay [14] and in assay [16] was “inactive” in each case. Further, the compound was called inactive in assay [6], in assay [7], in assay [9], in assay [19], in assay [12] and in [13].

Regarding `CC(C)(C)C(=O)OCOP(=O)(COCCn1cnc2c(N)ncnc21)OCOC(=O)C(C)(C)C`, the Potency entry in assay [1], in assay [2], in assay [3], in assay [4], in assay [5] and in [8] was “inactive” in each case. Further, the Potency result in [10], in [17] and in assay [20] was “inactive” throughout. The result in [6], in assay [7], in [9], in assay [19], in assay [11] and in [12] was inactive. Moreover, the compound was classed as inactive in assay [13] and in assay [15].

As for `CCCCOc1cc(C(=O)OCCN(CC)CC)ccc1N`, the Potency result in [1], in [2], in assay [3], in [4], in [5] and in [17] was “inactive” throughout. Further, the Potency entry in assay [20] is “inactive”. Besides, the fluorescence, relative to Rose Bengal in assay [6] is -0.373% [at 18.6 µM]. Further, the fluorescence, % of fluorescein control in [7] was -0.0083% [at 18.6 µM]; in [15] it was 0.0068% [at 18.6 µM]. Further, in assay [8], the fluorescence, % of triamterene is 0.0068% [at 18.6 µM]. In addition, the fluorescence, % of fluorescent control is 0.112% [at 18.6 µM] in assay [9]; -0.116% [at 18.6 µM] in [10]; -0.0563% [at 18.6 µM] in [12]; 0.0523% [at 18.6 µM] in assay [14]; -0.135% [at 18.6 µM] in assay [16]. The fluorescence, % of fluorescein in assay [19] was 0.0482% [at 18.6 µM]. In addition, the activity change in assay [11] is -0.0782% [at 18.6 µM]. In assay [13], the fluorescence, % of Rose Bengal is 0.59% [at 18.6 µM].

As to `N#Cc1cc2ccccc2c2ccccc12`, the Potency result in [1], in assay [2], in [3], in [4], in assay [8] and in [10] was “inactive” in each case. Further, the Potency result in assay [14], in assay [16], in [17] and in [20] was “inactive” each time. Also, the Potency in [18] was 38.8 µM (active). In addition, the compound was called inactive in [6], in [7], in [9], in [19], in [12] and in assay [13]. In [15], the call was inactive.

Values taken from PubChem BioAssay (Tox21).
